Screens: PubChem, Johns Hopkins Ion Channel Center
Sampled rows, rich in hits. Any-hit rate of the full collection: about 2.3%.
ANO1 activ: activates or potentiates the mouse TMEM16A chloride channel. AID 623877. HEK293 TMEM16A/YFP-H148Q/I152L, iodide quench fluorescence; stronger effect = lower value. B-score at 10 µM. actives 0.3% (n = 340,000). Q8BHY3;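 active means fluorescence-ratio B-score plate-corrected deviation score at least 3 library SD below zero, with starting fluorescence score within 5 deviations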;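 further: channel opened by trigger with iodide after compound preincubation; score built on the fluorescence ratio of max minus min over baseline; more negative score means more quench and so TMEM16A activation or potentiation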
Target sequence (Q8BHY3 whole entry, looked up): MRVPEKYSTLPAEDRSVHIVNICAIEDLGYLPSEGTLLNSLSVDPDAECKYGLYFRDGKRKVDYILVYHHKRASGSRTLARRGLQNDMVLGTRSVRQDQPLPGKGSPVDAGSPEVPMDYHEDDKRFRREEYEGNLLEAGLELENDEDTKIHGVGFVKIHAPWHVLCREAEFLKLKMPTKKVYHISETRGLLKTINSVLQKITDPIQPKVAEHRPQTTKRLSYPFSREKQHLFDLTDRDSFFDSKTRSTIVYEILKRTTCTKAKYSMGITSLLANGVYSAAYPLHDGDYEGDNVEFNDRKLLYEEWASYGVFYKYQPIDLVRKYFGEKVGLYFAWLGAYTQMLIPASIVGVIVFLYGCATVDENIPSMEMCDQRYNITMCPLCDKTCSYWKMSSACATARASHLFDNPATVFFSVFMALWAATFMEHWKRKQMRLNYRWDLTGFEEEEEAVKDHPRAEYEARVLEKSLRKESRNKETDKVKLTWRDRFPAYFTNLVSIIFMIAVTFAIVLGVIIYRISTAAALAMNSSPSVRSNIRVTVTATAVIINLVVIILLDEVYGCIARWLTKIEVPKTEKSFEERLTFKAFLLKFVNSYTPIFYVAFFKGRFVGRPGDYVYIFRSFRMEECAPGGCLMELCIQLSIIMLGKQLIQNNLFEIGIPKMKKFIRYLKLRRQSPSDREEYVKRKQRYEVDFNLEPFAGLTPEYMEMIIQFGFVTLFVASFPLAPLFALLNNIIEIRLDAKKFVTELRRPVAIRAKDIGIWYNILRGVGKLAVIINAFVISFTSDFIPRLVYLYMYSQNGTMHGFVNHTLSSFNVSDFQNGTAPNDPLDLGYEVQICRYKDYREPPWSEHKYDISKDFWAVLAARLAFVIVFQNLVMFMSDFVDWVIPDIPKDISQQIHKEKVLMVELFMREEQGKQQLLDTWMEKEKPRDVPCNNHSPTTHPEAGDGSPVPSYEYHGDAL
CHT allo act: allosterically activates the human high affinity choline transporter; B-score at 10 µM; CHT-expressing cells, membrane potential dye, choline EC20; stronger effect = higher value; LV-AA mutant CHT in HEK293 cells; actives 0.49% (n = 310,000); AID 488977;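 active means initial fluorescence not abnormally high and integrated response B-score, plate-corrected, over 3 SD above library mean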
CHT block: human CHT choline transport inhibition; B-score at 10 µM; CHT-expressing cells, membrane potential dye, choline response; stronger effect = lower value; Q9GZV3; actives 0.86% (n = 310,000);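 active means B-score over 3 SD under the library average, and starting fluorescence ratio not unusually high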;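 further: choline stimulus applied at its EC90 after an EC20 pre-addition; B-score computed on integrated fluorescence ratio after choline addition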
TMEM16A inh: mouse TMEM16A channel inhibition, primary screen. actives 1.2% (n = 310,000). AID 588511. HEK293 TMEM16A/YFP iodide influx fluorescence, ionomycin. normalized B-score (activity score, 25-100; higher = stronger inhibition) at 10 µM;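 active means ratio plate-corrected score three or more library SD toward inhibition, starting fluorescence score within five deviations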;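 further: score derived from kinetic fluorescence span divided by baseline fluorescence per well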
CHT inh conf: human CHT inhibition, confirmatory screen. shares compounds with CHT block. CHT-expressing cells, choline membrane potential dye; LV-to-AA substituted CHT, HEK293 cells. CHT activity remaining % of control (stronger effect = lower value), % at 10 µM. actives 70% (n = 2,400). AID 493221;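 active means choline transporter activity left, mean of duplicates at 10 µM, below buffer-only control mean minus 3 SD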;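 further: depolarization triggered by choline at its EC90 following an EC20 pre-addition; 0% = hemicholinium-3 full block and 100% = buffer-only control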
HEK293 CHT ctr: CHT inhibitor counter-screen hit in parental HEK293 cells; shares compounds with CHT block; membrane potential dye, choline response; active = decrease or increase beyond buffer ±3SD; membrane potential ratio readout (active if shifted either direction beyond buffer ±3SD; no single direction) at 10 µM; actives 4% (n = 2,400);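 further: parental cells lack the transporter so any hit is non-specific; ratio is peak minus trough fluorescence over baseline after EC90 choline challenge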
Starred values were filed as active, the others as inactive; i = inactive; . = no result shown.

SMILES | ANO1 activ | CHT allo act | CHT block | TMEM16A inh | CHT inh conf | HEK293 CHT ctr
CC1CCN(S(=O)(=O)c2ccc3c(c2)c(=O)c(C(=O)NC2CCCC2)cn3C)CC1 | i | i | -7.3* | i | 52%* | i
c1ncn(C23CC4CC(CC(C4)C2)C3)n1 | i | i | i | i | . | .
CCc1nnc(NS(=O)(=O)c2ccc(NC(=O)c3cccc(Br)c3)cc2)s1 | i | i | -7* | i | 48%* | i
COc1ccc(C(C)(C)C)cc1NC(=O)COc1ccc(-c2nnco2)cc1 | i | . | . | . | . | .
c1ccc(OCCCc2nc(-c3ccncc3)no2)cc1 | i | i | i | i | 59%* | -8.4*
CC(=O)c1ccc(N2CCN(C(=O)C3CCCN(c4ncnc5c4nc4n5CCCCC4)C3)CC2)cc1 (centres undefined) | i | i | -5.9* | i | 32%* | i
O=C(O)CCn1c(-c2ccccc2)cc2ccccc21 | i | i | i | i | . | .
Cc1ccc(NC(=O)COc2ccccc2C(=O)NCCN(C)C)cc1 | . | i | i | i | . | .
COc1ccccc1C(CNC(=O)c1cccc(NS(=O)(=O)c2ccc(C)c(F)c2)c1)N1CCCC1 (centres undefined) | i | i | -5.6* | i | 15%* | i
CCN(CC)CCNC(=O)c1ccc(N2CCCCC2)c(NS(=O)(=O)c2ccc(C)cc2)c1 | i | i | -5.6* | i | 49%* | 4*
COc1ccc(-c2cc(=O)oc(-c3cccc(C)c3)n2)cc1 | i | i | -14* | i | i | i
O=C(NNc1nc(-c2ccccc2)cs1)c1ccc(F)cc1 | i | i | -5.2* | i | 71%* | i
CC(NC(=O)c1cccc(Cl)c1)C1CC2CCC1C2 (centres undefined) | i | i | i | i | . | .
Cc1cc(N2CCN(c3ccccn3)CC2)n2nc(C)nc2n1 | i | i | i | i | . | .
O=C(Nc1ccccc1)c1ccc(CN2CCc3ccccc3C2)cc1 | i | i | i | i | . | .
CC(C)N(C(=O)Cc1ccccc1[N+](=O)[O-])C(C)C | i | i | i | i | . | .
COc1cccc(C(=O)NN/C(C)=C/C(=O)C(F)(F)C(F)(F)C(F)(F)F)c1 | i | i | -8.4* | i | 67%* | i
Cc1noc(/C=C/c2cccs2)c1S(=O)(=O)N1CCC(C(=O)NCCCN2CCCC(C)C2)CC1 (centres undefined) | i | i | i | i | i | i
C=CCNC(=S)/N=c1/ccccn1CCC | i | i | i | i | . | .
CCOC(=O)C1CCN(C(=O)CN(c2ccc(Cl)c(C(F)(F)F)c2)S(C)(=O)=O)CC1 | i | i | -6.4* | i | i | i
COc1ccccc1OCCNC(=O)C1CCCCC1 | i | i | i | i | . | .
Cc1ccc(-c2nnc(Nc3ccc4c(c3)nc(C)n4C)c3ccccc23)cc1 | i | i | i | i | . | .
Cc1ccc(NC(=O)CS(=O)(=O)c2c[nH]c3ccccc23)c(C)c1 | i | i | i | i | . | .
O=C(O)c1ccccc1NSc1ccccc1[N+](=O)[O-] | i | i | -5.4* | i | 62%* | i
CC(=O)c1cccc(NC(=O)CCN2C(=O)C3CC=CCC3C2=O)c1 (centres undefined) | i | . | . | . | . | .
Cc1n[nH]c(C)c1S(=O)(=O)N1CCc2ccccc2C1 | i | i | i | i | . | .
O=c1[nH]cc(N=Cc2cc(Cl)cc(Cl)c2O)c(=O)[nH]1 | i | i | -13* | i | 51%* | i
Fc1ccc(NC(=S)Nc2ccc(F)c(Cl)c2)cc1Cl | -10* | i | -6.1* | 100* | 36%* | i
O=C(COc1cc(Cl)c(Cl)cc1Cl)NC(=O)Nc1ccc2c(c1)OCCO2 | i | i | i | i | . | .
CC1(NC(=O)Cc2ccc(Cl)c(Cl)c2)CCS(=O)(=O)C1 (centres undefined) | i | . | . | . | . | .
